Hits are enriched below; roughly 19% of the tested compounds scored in any of these assays.
MARV entry inh = inhibitors of Marburg virus binding or cell entry; 1.8% of 300,000 active; Marburg virus pseudotyped entry inhibition, cell reporter; Potency, µM (series often up to 37.8 µM), for inactives: top-dose activity change, negative = inhibition, most hits filed as inhibitors; AID 540276; calls by dose curve; tested in HEK293 cells; also: potency is read from the fitted curve at half-maximal effect; % is scaled to controls: 0 for no effect and ±100 for the full control effect
Pf growth 96h = inhibits malaria parasite growth, 96 h | P. falciparum luciferase reporter growth, 96 h | Potency, µM (series often up to 28.7 µM), without a hit: top-dose activity change, negative = inhibition, actives largely listed as inhibitors | 6.9% of 320,000 active | AID 504834; also: potency is read from the fitted curve at half-maximal effect; % is scaled to controls: 0 for no effect and ±100 for the full control effect
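Readout is luminescence from an integrated firefly luciferase in P. falciparum. Red cells, 2% hematocrit and 0.05% parasitemia final, were cultured with compound through two parasite generations (96 hours) at 37 C, 5% CO2.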
Pf growth 48h = P. falciparum growth inhibition at 48 hours (one generation) | P. falciparum luciferase growth in erythrocytes, 48 h | Potency, µM (titrated, usually from 28.7 µM), for inactives: at the top dose activity change, negative = inhibition, hits mostly inhibitors | 5.9% of 310,000 active | AID 504832; also: potency is read from the fitted curve at half-maximal effect; % is scaled to controls: 0 for no effect and ±100 for the full control effect
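In quantitative HTS format, infected erythrocytes bearing luciferase-reporter parasites were treated for a single generation at 37 C. Luminescence after adding detection reagent served as the growth measure.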
CHX counter = affects cycloheximide protein synthesis inhibition readout, counter-screen; cell reporter, cycloheximide protein synthesis inhibition counterscreen; max response, %; 12% of 300,000 active; AID 2314; in the data active = max response mostly above about 13%, no sharp cut-off; inactive = mostly below about 14%; also: read at 38.3 µM for the half of the compounds with a filed dose; 0% is about no effect
Lassa entry inh = blocks Lassa virus binding to or entry into cells; 1.2% of 300,000 active; Potency, µM (top dose mostly 37.9 µM), for the others: top-dose activity change, negative = inhibition, actives largely listed as inhibitors; Lassa virus pseudotype entry inhibition, cell reporter; calls by dose curve; tested in HEK293 cells; also: potency is read from the fitted curve at half-maximal effect; % is scaled to controls: 0 for no effect and ±100 for the full control effect; nearly all actives have a fitted effect of over 50% in size
Shiga toxin inh = inhibitors of Shiga toxin in Vero cells; AID 2315; inhibition, % at 38.7 µM; Vero cells, Shiga toxin protein synthesis inhibition reporter; 9.2% of 290,000 active; in the data active = inhibition mostly above about 28%, no sharp cut-off; inactive = mostly below about 43%; also: 0% is about no effect
* marks the source's active call; other numbers are inactive results; ? = inconclusive; · = no result shown; [ ] = dose if it differs, or a comment. Unless noted, calls follow the shape of the dose curve; as a rule, active = well fitted inhibition curve with a large enough effect; inconclusive = small, poorly fitted or top-dose-only effect, or another doubt; inactive = no such curve, though single readings can be large or run the other way.

SMILES | MARV entry inh | Pf growth 96h | Pf growth 48h | CHX counter | Lassa entry inh | Shiga toxin inh
C[C@@H]1O[C@@H](O[C@H]2C[C@@H](O)[C@]3(CO)[C@H]4[C@H](O)C[C@]5(C)[C@@H]([C@@H]6COC(=O)C6)CC[C@]5(O)[C@@H]4CC[C@]3(O)C2)[C@H](O)[C@H](O)[C@H]1O | 0.32µM* | · | · | · | · | ·
Cc1cc2nc(-c3ccc(SCC(=O)N4CCc5ccccc54)nc3)[nH]c2cc1C | ? | ? | ? | 43* | ? | 36
CC(C)c1ccc(/C=C/c2ccc(=O)n(C)n2)cc1 | ? | 145% | 147% | 27* | ? | 93*
Cc1ccccc1CSc1nc2c([nH]c3ccccc32)c(=O)n1-c1ccccc1 | · | · | · | · | 26%[46.1 µM] | ·
Cc1ccc(OCCCCn2ccnc2)c(Cl)c1 | 21% | 10% | ? | 27* | 5% | 40*
CCn1cc(C(=O)O)c(=O)c2cc(F)c(N3CCN(C(=S)NC(=O)c4ccccc4Br)CC3)cc21 | 16%[46.1 µM] | 5.2µM* | ? | 3 | · | 3
CC(C)CNC(=O)COC(=O)CNC(=O)c1cc(Cl)cc([N+](=O)[O-])c1 | 7% | 4% | 14% | -1 | -6% | -11
Cn1c(CN2CCCC2)nc2cc(NC(=O)COc3ccc([N+](=O)[O-])cc3)ccc21 | ? | ? | 13µM* | -4 | 12% | -8
Cc1nc2ccc(NC(=O)c3ccc(Cl)nc3)cc2s1 | · | ? | -16% | 18* | · | 24
Cc1ccc2nc(-c3ccccn3)c(Nc3ccccc3C)n2c1 | 9%[46.1 µM] | 6% | ? | -1 | ? | -8
Cc1ccc(OCCN2C(=O)CSC2=O)cc1 | 16% | 4% | 5% | 22* | 2% | 20
COc1ccc(N(C)C(=S)Oc2ccc(C(=O)Nc3ccccc3)cc2)cc1 | · | ? | ? | 28 | · | 24
c1ccc(Cn2c(-c3cncs3)nc3ccccc32)cc1 | -18% | · | 16% | 60* | -5% | 47
C(#CC1CCCC1)c1ccc2c(c1)COc1c3ccccc3nn1-2 | · | 72% | 132% | 14* | · | 91*
C=CCNc1nc(C(=O)OCC(=O)c2ccc(F)cc2)cs1 | -2%[46.1 µM] | 40% | 44% | · | 11% | ·
O=C(COc1ccccc1F)NNC(=O)c1ccc2c(=O)n3c(nc2c1)CCC3 | -2% | -18% | 2% | · | -2% | ·
CCn1cc(C=C2C(=O)c3ccccc3C2=O)c2ccccc21 | 0%[46.1 µM] | ? | -1% | 12* | 10% | -13
CCC(O)(CC)C(=O)NN(C(=O)Nc1csc2c1CCCC2)c1ccccc1 | ? | 1.3µM* | 1.7µM* | -2 | -7% | -2
N#CC1(NC(=O)COC(=O)CCCN=C2NS(=O)(=O)c3ccccc32)CCCCC1 | 17%[46.1 µM] | -1% | -3% | 9 | -2% | 8
COc1ccc(/C=N/NC(=O)CN2CCCC2)cc1 | · | ? | 2% | 8 | · | 1
CN(CC(=O)N1CCOCC1)C(=O)CSc1nc2ccccc2s1 | 6%[46.1 µM] | ? | 8% | 11 | 8%[46.1 µM] | 21
COc1ccc2oc(C(=O)N3CCN(C/C=C/c4ccccc4)CC3)c(C)c2c1 | · | 4% | -12% | · | · | ·
Oc1ccc(NCc2ccccc2OCc2ccccc2)cc1 | ? | ? | ? | 7 | ? | 4
Cc1ccc(Nc2nc(CSc3nnc(-c4ccc(F)cc4)n3C)cs2)cc1 | -14% | 28% | 78% | 32* | ? | 123*
CC1Cc2ccccc2N1C(=O)C1CCCN(S(=O)(=O)c2cccc3cccnc23)C1 (stereo unspecified) | · | ? | · | -3 | · | -8
Cc1nc2c(cc(Oc3ccc(S(=O)(=O)N4CCOCC4)cn3)c3ccsc32)s1 | -9% | ? | ? | 72* | 12% | 113*
COc1ccc(S(=O)(=O)N2CCCCC2)cc1NC(=O)C1COc2ccccc2O1 (stereo unspecified) | 11µM* | 3% | ? | · | ? | ·
CCOC(=O)c1ccc(-n2c(C)nc3c(cnn3-c3ccc(Cl)cc3)c2=O)cc1 | 2%[46.1 µM] | 35% | · | -1 | -3%[46.1 µM] | 4
O=C(NC(=S)Nc1cccc(NC(=S)NC(=O)c2ccco2)n1)c1ccco1 | 9%[46.1 µM] | 1.3µM* | -10% | 9 | 10% | -1
